Measured values: ChEMBL document CHEMBL4513216, “Probing the Open Global Health Chemical Diversity Library for Multistage-Active Starting Points for Next-Generation Antimalarials” (ACS Infect Dis, 2020)
The whole screen tested about 69,000 compounds, of which about 8,600 (12%) showed an effect of 50% or more. For the sample, strong results were picked, then their nearest neighbours and some compounds at random.

These compounds were tested on Plasmodium berghei (assay: Screen against P. berghei liver stage (PbLuc), transformed with Luciferase, at 10uM). Settings: tested at 10 uM.
Assay type: functional, HepG2

In order of rising INHIBITION:
1. CCCc1cc(C(=O)NCCC2=CCCCC2)[nH]n1  -73.5%
2. CCOc1ncccc1CNC(=O)Nc1ccc(OC)c(OC)c1  -49.5%
3. CN1CCC2(CC1)C(=O)N(c1cccnc1)c1ccc(F)cc12  -45.8%
4. Cc1cc(NC2CCC(=O)N(C)C2)n2nccc2n1 (centres undefined)  -41.8%
5. O=C(c1cccnc1N1CCCC1)N1CCOC(c2ccccc2)C1 (centres undefined)  -30.2%
6. Cc1nc2ccccn2c1CC(=O)N[C@@H]1CCC[C@@H](N2CCCC2)[C@@H]1O  -29.8%
7. O=C(CSc1nnc(N2CCOCC2)s1)NCc1cccs1  -21.5%
8. NC1CCCc2c1cnn2-c1cc(F)cc(F)c1 (centres undefined)  -19.1%
9. CC(=O)Nc1ccc(-c2ccccc2NC(=O)CN)cc1  -17.7%
10. Cc1cnn(CC2CCCCN2Cc2nnsc2Cl)c1 (centres undefined)  -17.6%
11. OCC(O)CSCc1ccc(F)cc1Cl (centres undefined)  -15.6%
12. N#CCCN(CC(F)(F)F)C(=O)c1cc(-n2cccn2)ccn1  -13.7%
13. CCN1CCN(C)C(=O)C12CCN(Cc1ccsc1)CC2  -9.74%
14. O=C(c1cnccn1)N1CCN(c2ccnc3ccsc23)CC1  -7.46%
15. Cc1nc2ccccn2c1CC(=O)N[C@@H]1CC[C@@H](N2CCCC2)[C@@H]1O  -6.92%
16. CCc1ccc(S(=O)(=O)Nc2ccncc2)s1  -6.4%
17. Cc1nnc2n1CCN(C(=O)c1cn(-c3ccc(F)cc3)nn1)C2  -6.39%
18. CCc1ncnc(N2CCOCC2C(N)=O)c1F (centres undefined)  -4.95%
19. O=C(NCC1CCCO1)c1cc(-c2ccncc2)c2cnccc2n1 (centres undefined)  -3.02%
20. COc1ccc(S(=O)(=O)N2CCOC(C)(C(N)=O)C2)cc1 (centres undefined)  -2.605%
21. Cc1nc(C)n(C2CCCN(C(=O)c3ccn(C(C)C)n3)C2)n1 (centres undefined)  -2.53%
22. CC(=O)Nc1ccc(-c2ccccc2CCN)cc1  -2.43%
23. COCCC1(CO)CCCN(C(=O)c2cc(=O)[nH]c(=O)[nH]2)C1 (centres undefined)  0.33%
24. COc1cccc(F)c1CN1CCC(c2nccc(C)n2)C1 (centres undefined)  1.35%
25. CN(C)C(=O)C1CCCN1c1ccnc2ccsc12 (centres undefined)  1.75%
26. CC(C)COC(C)C(=O)NCCNS(C)(=O)=O (centres undefined)  2.29%
27. OCCC1CCN(c2ccnc3ccsc23)C1 (centres undefined)  5.11%
28. OCC(O)CSCc1cc(Cl)ccc1Cl (centres undefined)  5.41%
29. O=C(N1CCOCC1)N1CCN(c2ccnc3ccsc23)CC1  5.76%
30. CCc1ncnc(N2CCOCC2CCO)c1F (centres undefined)  6.94%
31. CC(C)CN1CCCn2nc(CNC(=O)CN3CCOC3=O)cc2C1  7.92%
32. CNC(=O)CN1CC[C@H]2CN(C(=O)c3cccn3C)C[C@H]2C1  9.51%
33. O=C(c1cc2cc(I)ccc2[nH]1)N1CCC(Nc2cccnn2)CC1  9.54%
34. Cc1ccccc1NS(=O)(=O)c1ccc(C(=O)O)cc1F  10.5%
35. c1cnc(NCc2nnn3c2CN(CC2CC2)CCC3)nc1  10.6%
36. O=C(NCCN1CCNC1=O)c1cc(-c2ccc(O)cc2)n[nH]1  10.7%
37. O=C1CC(c2ccncc2)C2(CCN(C(=O)c3cccc(F)c3)CC2)N1 (centres undefined)  11.3%
38. O=C(O)c1ccc(S(=O)(=O)Nc2ccccc2F)c(F)c1  14.8%
39. COc1cccc(C(=O)NS(=O)(=O)c2cncc(Br)c2)c1OC  15.1%
40. CC(C)CN1CCCn2nc(CNC(=O)CCN)cc2C1  16.6%
41. c1cc(C2CCN(C3CCCCC3)C2)n[nH]1 (centres undefined)  18.535%
42. Cc1nc(CN2C[C@@H]3CN(C(=O)[C@H]4CCCO4)C[C@@H]3C2=O)cs1  19.4%
43. CC(C)(C)c1nc(CNC2CCN(S(C)(=O)=O)CC2)cs1  20.6%
44. CC(c1cccc(S(N)(=O)=O)c1)N(C)CCOc1ccccc1 (centres undefined)  22.3%
45. CC(C)C(=O)Nc1cccc(CNC(=O)CSCc2ccccn2)c1  24.2%
46. CN1CCC(c2cc(C(F)(F)F)n3ccnc3n2)CC1  26.3%
47. O=C(Cn1ccc2ccccc21)Nc1cc(N2CCCC2)ncn1  27.5%
48. O=C(Cn1ccc2ccccc21)Nc1cc(N2CCOCC2)ncn1  30.5%
49. O=C(c1cccnc1O)N1CCOC(Cc2cccc(C(F)(F)F)c2)C1 (centres undefined)  31.7%
50. Cc1oc(-c2ccsc2)nc1CC(=O)NCC(=O)Nc1cn[nH]c1  33%
51. Cc1noc(C)c1C(C)C(=O)N1CCCN(C)c2ccc(Cl)cc21 (centres undefined)  33.1%
52. Cc1cn[nH]c1C1CCCCN1C(=O)CCc1c(C)n[nH]c1C (centres undefined)  33.7%
53. CC(=O)N(Cc1ncc(C)o1)C1CCN(Cc2nnc(C3CC3)o2)C1 (centres undefined)  34.9%
54. CSc1ncc(Cl)c(C(=O)NC(Cc2ccccc2)C(=O)O)n1 (centres undefined)  36.7%
55. Cn1cc(CN2CCc3onc(C(=O)Nc4cccnc4)c3C2)cn1  43.4%
56. Cn1ccnc1CC1CCCN(C(=O)NCCOc2cccnc2)C1 (centres undefined)  44.5%
57. O=C(c1cccnc1N1CCOC(c2ccc(F)cc2)C1)N1CCCC1 (centres undefined)  45.1%
58. O=C(c1cccnc1N1CCOC(c2ccc(Cl)cc2)C1)N1CCCC1 (centres undefined)  45.1%
59. COc1ccc(C2CC(=O)Oc3cc(C)[nH]c(=O)c32)c(OC)c1 (centres undefined)  45.7%
60. Cc1cc(C(=O)NCCN2CCCc3ccccc32)[nH]n1  48.8%
61. Cc1ccc(-c2cc(C(=O)NCCC3=CCCCC3)[nH]n2)o1  49.9%
62. Cc1nc2ccccn2c1CC(=O)N[C@@H]1CC[C@@H](N2CCOCC2)[C@@H]1O  52%
63. O=C(NCCC1=CCCCC1)c1cc(-c2ccc(O)cc2)n[nH]1  52.6%
64. O=C(O)c1ccc(S(=O)(=O)Nc2ccccc2CC(F)(F)F)c(F)c1  53.3%
65. OCC(O)CSCc1ccc(Cl)cc1Cl (centres undefined)  53.9%
66. CN(C)C(=O)c1cccnc1N1CCOC(c2ccc(Cl)cc2)C1 (centres undefined)  55%
67. CCc1ncnc(N2CCOCC2C2CC2)c1F (centres undefined)  57.5%
68. Cc1nn(CC(=O)NCc2cc3n(n2)CCCN(CC(C)C)C3)cc1Cl  58.7%
69. CN1CCN(c2cc(NC(=O)Cn3ccc4ccccc43)ncn2)CC1  60.1%
70. O=C(c1cccnc1O)N1CCOC(c2ccc(Cl)cc2)C1 (centres undefined)  68.6%
71. O=C(NCCN1CCc2ccccc21)c1cc(-c2ccc(O)cc2)n[nH]1  68.9%
72. CC(=O)Nc1cccc(-c2ccccc2CCN)c1  71.3%
73. c1cc(N2CCC(CN3CCOCC3)CC2)c2sccc2n1  73.8%
74. COCC1CCN(c2ccnc3ccsc23)C1 (centres undefined)  79.5%
